The source of these data is PubChem BioAssay (Tox21).

Records with an inconclusive call do not appear. The source made the active and inactive calls. Unless noted, calls come from the whole dose curve.

The nature of assay [1]: Nuclear factor erythroid 2-related factor 2/antioxidant responsive element (Nrf2/ARE) small molecule agonists: qHTS cell viability counter screen in human keratinocytes (AID 1919968; active = well fitted curve in the direction sought with a large enough effect in the repeat runs; an effect the other way counts as inactive or inconclusive; note: nearly all actives have a fitted effect of over 55% in size). The procedure, abridged: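 HaCaT ARE reporter line, 1,500 cells/well; 5 h settle, 37 C/5% CO2; cpd in DMSO pinned; 23 h exposure; CellTiter-Fluor, 1 h; fluorescence.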
A short description of assay [2]: Nuclear factor erythroid 2-related factor 2/antioxidant responsive element (Nrf2/ARE) small molecule agonists: luciferase reporter gene qHTS assay in human keratinocytes (AID 1919969). Note: nearly all actives have a fitted effect of over 35% in size.
The target of assay [3] is Gonadotropin-releasing hormone receptor (Homo sapiens) (UniProt P30968). The assay can be described thus: Human gonadotropin-releasing hormone receptor (GnRHR) small molecule agonists, calcium flux assay in GnRHR-HEK293 cells (AID 1920063). Note: nearly all actives have a fitted effect of over 35% in size. The procedure, abridged:
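GnRHR-HEK293, 1500 cells/well, 18 h 37 C/5% CO2; Ca dye 1 h 37 C; cpd pinned (DMSO), agonist mode; kinetic FL 480/540, 3 min, 1 s reads; 15 conc, n=3.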

Assay [4] deals with KiSS-1 receptor (Homo sapiens) (UniProt Q969F8). The assay can be described thus: Human kisspeptin (KISS1R) small molecule agonists, calcium flux assay in KISS1R-HEK293 cells (AID 1920064; active = well fitted curve in the direction sought with a large enough effect in the repeat runs; an effect the other way counts as inactive or inconclusive). In outline: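 Stable human KISS1R HEK293 line; 18 h plating, 37 C/5% CO2; calcium dye 1 h 37 C; compound pin transfer; kinetic fluorescence Ex/Em 480/540, 3 min.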
KiSS-1 receptor (Homo sapiens), sequence (Q969F8 whole entry, looked up): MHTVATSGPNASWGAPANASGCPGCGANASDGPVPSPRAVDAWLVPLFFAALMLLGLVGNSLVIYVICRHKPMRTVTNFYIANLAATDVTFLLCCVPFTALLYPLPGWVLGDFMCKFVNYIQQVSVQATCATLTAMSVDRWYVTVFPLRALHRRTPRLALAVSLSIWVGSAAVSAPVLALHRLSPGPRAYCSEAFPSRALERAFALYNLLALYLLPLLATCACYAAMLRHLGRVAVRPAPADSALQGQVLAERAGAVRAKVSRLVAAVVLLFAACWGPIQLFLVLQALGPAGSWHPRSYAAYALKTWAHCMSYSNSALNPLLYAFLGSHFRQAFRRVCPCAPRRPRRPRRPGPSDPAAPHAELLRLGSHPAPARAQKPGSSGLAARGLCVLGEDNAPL
A short description of assay [5]: G protein-coupled receptor (GPCR) small molecule agonists, calcium flux assay: HEK293 wild type cell line counter screen (AID 1920065). In outline: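 Kinetic fluorescence at Ex/Em 480/540, recorded every second over 3 min, served as the read-out after compound addition. Each compound was tested at 15 concentrations in triplicate on cells pre-loaded with calcium dye for 1 h.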

The nature of assay [6]: p53 small molecule agonists, cell-based qHTS assay with human liver microsomes (AID 1963577). The procedure, abridged:
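Fluorescence of the beta-lactamase reporter in p53RE-bla cells, detected with LiveBLAzer substrate (2 h, room temperature, dark), served as the read-out after 16 h compound exposure at 37 C with human liver microsomes and NADPH, each 0.5 mg/mL final.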

A short description of assay [7]: p53 small molecule agonists, cell-based qHTS assay with rat liver microsomes (AID 1963578). In outline:
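Cells carrying a p53 response element–beta-lactamase reporter were plated and rested 5 h, then dosed with compound in DMSO plus rat liver microsomes and NADPH, each at 0.5 mg/mL final. After 16 h at 37 C, LiveBLAzer substrate was added for 2 h.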

Assay [8] in a line: p53 small molecule agonists, cell-based qHTS assay with human liver microsomes: qHTS cell viability counter screen (AID 1963579). Note: nearly all actives have a fitted effect of over 45% in size. The procedure, abridged: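 Cytotoxicity counter screen: p53RE-bla, 4,000 cells/well; 5 h settle, 37 C/5% CO2; cpd + HLM 0.5 mg/mL + NADPH 0.5 mg/mL (final); 16 h, 37 C; CellTiter-Glo, 30 min RT, luminescence.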
Assay [9] in a line: p53 small molecule agonists, cell-based qHTS assay with rat liver microsomes: qHTS cell viability counter screen (AID 1963580). Note: nearly all actives have a fitted effect of over 45% in size. In outline:
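Intracellular ATP, by CellTiter-Glo luminescence, defines viability. HCT-116 p53RE-bla cells, 4,000 per well, were compound-treated in the presence of rat liver microsomes and NADPH for 16 h at 37 C.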

A short description of assay [10]: p53 small molecule agonists, cell-based qHTS assay: qHTS cell viability counter screen (AID 1963581). Note: nearly all actives have a fitted effect of over 45% in size. The procedure, abridged: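 HCT-116 p53RE-bla cells, 4,000/well, plated 5 h before compound pin transfer; 16 h at 37 C; bla substrate 2 h RT; then CellTiter-Glo, 30 min RT, luminescence.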
Assay [11] is described as follows: p53 small molecule agonists, cell-based qHTS assay (AID 1963582; active = well fitted activation curve with a large enough effect in the signal ratio in the repeat runs, not every such curve was filed as active; the % refers to the signal ratio). The procedure, abridged:
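Reporter line: p53RE-bla. Pre-incubation 5 h, 37 C, 5% CO2; compound (DMSO, pin tool) 16 h, 37 C; B/G FRET substrate 2 h RT; fluorescence intensity read.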

Assay [12] has as its target 5-hydroxytryptamine receptor 2A (Homo sapiens) (UniProt P28223). Kind of assay: 5-hydroxytryptamine receptor 2A (HTR2A) small molecule antagonists, cell-based qHTS assay (AID 1963586). Note: nearly all actives have a fitted effect of over 45% in size. In outline:
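Antagonist-mode intracellular calcium assay: DOI (4 nM) added after 5 min compound pre-incubation at room temperature to dye-loaded HTR2A-CHO cells. Fluorescence followed for 3 min, sampled every second.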

Assay [13] shares this target. The assay can be described thus: 5-hydroxytryptamine receptor 2A (HTR2A) small molecule agonists, cell-based qHTS assay (AID 1963587). Note: nearly all actives have a fitted effect of over 30% in size. The procedure, abridged:
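Kinetic calcium-flux fluorescence (2 min, 1 sec intervals) after compound addition in agonist mode. HTR2A-CHO cells were cultured 18 h, then dye-loaded 1 h at 37 C.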

The target of assay [14] is Muscarinic acetylcholine receptor M1 (Homo sapiens) (UniProt P11229). The assay can be described thus: Cholinergic receptor muscarinic 1 (CHRM1) small molecule antagonists, cell-based qHTS assay (AID 1963588). Note: nearly all actives have a fitted effect of over 40% in size. Note: potency is the fitted concentration of half-maximal effect. The procedure, abridged:
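CHRM1-CHO calcium-flux assay, antagonist mode. Cells were seeded 18 h, dye-loaded 1 h at 37 C and given compound for 5 min at RT, then acetylcholine was added at 50nM. FDSS fluorescence was read 3 min; 15 concentrations, three runs.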

The target is the same in assay [15]. The assay can be described thus: Cholinergic receptor muscarinic 1 (CHRM1) small molecule agonists, cell-based qHTS assay (AID 1963589). Note: nearly all actives have a fitted effect of over 35% in size. In outline: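 Human M1 in stable CHO line; 18 h plating, 1 h dye load 37 C; cpd added (agonist mode); Ca2+ fluorescence kinetic read, 1 s intervals; 15 conc, 3 runs.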
Assay [16] can be described thus: cAMP Responsive Elements (CRE) small molecule antagonists, cell-based qHTS assay (AID 1963591; active = well fitted inhibition curve with a large enough effect in the signal ratio in the repeat runs, not every such curve was filed as active; the % refers to the signal ratio). The procedure, abridged: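 Beta-lactamase reporter read by FRET substrate (LiveBLAzer B/G) after 2 h at room temperature. CRE-bla HEK293T cells had received compound plus 0.25 uM (final) NKH477 for 3 h at 37 °C.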
Assay [17] deals with Beta-2 adrenergic receptor (Homo sapiens) (UniProt P07550). The assay can be described thus: Adrenergic beta2 receptor (ADRB2) small molecule antagonists, cell-based qHTS assay (AID 1963592). Note: series mostly up to about 92 µM; nearly all actives have a fitted effect of over 50% in size. In outline: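 Cells (CHO, stable ADRB2 overexpression) incubated 18-20hr at 37C; compounds added from DMSO; agonist mix (1nM isoproterenol, 100uM IBMX, 25uM Ro-20-1724) added; 0.5hr RT; d2-cAMP and anti-cAMP-cryptate added; 1hr RT; 665/615 nm read.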
Beta-2 adrenergic receptor (Homo sapiens), sequence (P07550 whole entry, looked up): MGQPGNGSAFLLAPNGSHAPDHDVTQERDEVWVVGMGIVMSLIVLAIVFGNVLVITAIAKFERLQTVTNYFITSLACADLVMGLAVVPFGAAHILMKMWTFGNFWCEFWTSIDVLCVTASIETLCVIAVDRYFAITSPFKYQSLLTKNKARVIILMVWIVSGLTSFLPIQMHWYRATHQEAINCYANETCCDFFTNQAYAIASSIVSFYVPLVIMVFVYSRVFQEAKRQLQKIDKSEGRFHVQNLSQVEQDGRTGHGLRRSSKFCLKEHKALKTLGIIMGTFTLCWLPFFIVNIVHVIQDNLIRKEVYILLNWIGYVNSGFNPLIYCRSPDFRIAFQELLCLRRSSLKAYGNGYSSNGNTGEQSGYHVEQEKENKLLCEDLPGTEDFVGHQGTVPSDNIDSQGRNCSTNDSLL

Assay [18] has as its target D(2) dopamine receptor (Homo sapiens) (UniProt P14416). The assay can be described thus: Dopamine D2 receptor (DRD2) small molecule antagonists, cell-based qHTS assay (AID 1963595; active = well fitted inhibition curve with a large enough effect in the signal ratio in the repeat runs, with a control signal flat; the % refers to the signal ratio). The procedure, abridged:
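HEK293 cells stably expressing DRD2, preincubated with 0.1 mM Ro20-1724 and compounds 10 min, were stimulated with 200 nM NKH477 plus 12 nM quinpirole for 30 min at room temperature; cAMP measured by HTRF (665/620 nm).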

Assay [19] in a line: cAMP Responsive Elements (CRE) small molecule agonists, cell-based qHTS assay (AID 1963590). In outline: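 HEK 293T CRE-bla, 2,000 cells/well, 18 h preincubation 37 C/5% CO2; cpds (DMSO) pinned, 3 h; LiveBLAzer B/G FRET substrate, 2 h RT.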
Assay [20] has as its target D(2) dopamine receptor (Homo sapiens) (UniProt P14416). The assay can be described thus: Dopamine D2 receptor (DRD2) small molecule agonists, cell-based qHTS assay (AID 1963594). Note: nearly all actives have a fitted effect of over 35% in size. In outline: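 cAMP accumulation in DRD2-HEK293 cells measured by HTRF after 1 h detection; compounds added 10 min before NKH477 (200nM […]) forskolin-analogue stimulation, 30 min at room temperature, with Ro20-1724 present at 0.1 mM final.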

D(2) dopamine receptor (Homo sapiens), sequence (P14416 whole entry, looked up): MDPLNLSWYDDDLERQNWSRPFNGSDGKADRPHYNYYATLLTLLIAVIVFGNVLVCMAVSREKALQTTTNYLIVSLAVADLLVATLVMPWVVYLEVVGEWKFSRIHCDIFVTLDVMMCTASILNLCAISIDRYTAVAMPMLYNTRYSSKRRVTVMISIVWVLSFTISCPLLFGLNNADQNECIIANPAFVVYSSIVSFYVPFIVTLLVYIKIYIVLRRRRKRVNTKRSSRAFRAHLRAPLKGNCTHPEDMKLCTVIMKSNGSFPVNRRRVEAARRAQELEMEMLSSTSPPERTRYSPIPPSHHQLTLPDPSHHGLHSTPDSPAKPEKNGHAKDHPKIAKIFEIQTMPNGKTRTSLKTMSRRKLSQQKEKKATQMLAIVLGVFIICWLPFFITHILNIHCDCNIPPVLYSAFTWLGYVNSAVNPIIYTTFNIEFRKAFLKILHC
Muscarinic acetylcholine receptor M1 (Homo sapiens), sequence (P11229 whole entry, looked up): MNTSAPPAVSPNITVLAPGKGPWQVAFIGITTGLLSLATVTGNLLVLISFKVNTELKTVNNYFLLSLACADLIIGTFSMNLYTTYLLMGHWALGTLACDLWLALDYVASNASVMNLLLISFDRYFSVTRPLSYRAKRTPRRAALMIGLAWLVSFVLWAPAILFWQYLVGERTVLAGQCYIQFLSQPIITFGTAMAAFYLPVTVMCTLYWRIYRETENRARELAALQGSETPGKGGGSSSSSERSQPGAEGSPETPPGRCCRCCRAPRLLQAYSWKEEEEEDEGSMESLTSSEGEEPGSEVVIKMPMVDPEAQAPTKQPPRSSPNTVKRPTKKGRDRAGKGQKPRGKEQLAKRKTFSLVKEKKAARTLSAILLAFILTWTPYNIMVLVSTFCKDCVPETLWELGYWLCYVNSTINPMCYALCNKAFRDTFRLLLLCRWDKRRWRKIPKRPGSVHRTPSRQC
Gonadotropin-releasing hormone receptor (Homo sapiens), sequence (P30968 whole entry, looked up): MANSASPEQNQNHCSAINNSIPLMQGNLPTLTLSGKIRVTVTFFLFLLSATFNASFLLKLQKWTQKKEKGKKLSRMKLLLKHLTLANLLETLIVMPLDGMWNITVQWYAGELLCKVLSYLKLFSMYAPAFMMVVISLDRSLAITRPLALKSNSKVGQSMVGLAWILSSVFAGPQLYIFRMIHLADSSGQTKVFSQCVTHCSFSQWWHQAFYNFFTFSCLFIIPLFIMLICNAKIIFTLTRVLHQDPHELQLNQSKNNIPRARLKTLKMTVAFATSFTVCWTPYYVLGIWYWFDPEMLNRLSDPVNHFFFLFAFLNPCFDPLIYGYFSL
5-hydroxytryptamine receptor 2A (Homo sapiens), sequence (P28223 whole entry, looked up): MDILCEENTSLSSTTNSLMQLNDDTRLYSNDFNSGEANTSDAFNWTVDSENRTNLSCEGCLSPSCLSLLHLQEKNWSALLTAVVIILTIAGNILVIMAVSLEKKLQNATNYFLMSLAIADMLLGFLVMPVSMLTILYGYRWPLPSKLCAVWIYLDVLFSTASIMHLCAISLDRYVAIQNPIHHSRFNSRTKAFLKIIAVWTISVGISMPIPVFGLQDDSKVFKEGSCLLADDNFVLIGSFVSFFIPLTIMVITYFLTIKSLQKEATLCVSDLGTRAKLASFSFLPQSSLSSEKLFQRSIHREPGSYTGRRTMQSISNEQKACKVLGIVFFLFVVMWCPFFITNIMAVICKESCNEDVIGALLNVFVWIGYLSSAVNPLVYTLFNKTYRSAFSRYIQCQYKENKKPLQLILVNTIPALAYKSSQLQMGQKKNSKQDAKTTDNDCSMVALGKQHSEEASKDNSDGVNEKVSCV

Regarding `CCc1cc(C)cc(CC)c1-c1c(OC(=O)C(C)(C)C)n2n(c1=O)CCOCC2`, the Potency result in assay [1], in [2], in [3], in [4], in [5] and in assay [6] was “inactive” each time. In addition, the Potency result in assay [7], in assay [8], in assay [9], in assay [10], in assay [11] and in assay [12] was “inactive” each time. Besides, the Potency result in assay [13], in [14], in assay [15], in [16], in assay [17] and in assay [18] was “inactive” throughout.
For `N#CCCC#N`, the Potency entry in [1], in assay [2], in assay [3], in assay [4], in [5] and in assay [6] was “inactive” in each case. Moreover, the Potency result in assay [7], in assay [8], in [9], in [10], in [11] and in assay [12] was “inactive” each time. Further, the Potency result in assay [13], in [14], in assay [15], in assay [19], in assay [17] and in assay [20] was “inactive” throughout. The Potency entry in [18] is “inactive”.
As to `NC(=O)O`, the Potency entry in assay [1], in [2], in assay [3], in [4], in [5] and in assay [6] was “inactive” throughout. Moreover, the Potency result in [7], in assay [8], in assay [9], in [10], in assay [11] and in [12] was “inactive” each time. Moreover, the Potency result in assay [13], in assay [14], in assay [15], in assay [19], in [16] and in [20] was “inactive” in each case. Also, the Potency result in assay [18] was “inactive”.
Turning to `O=C(O)C1C(C(=O)O)C2(Cl)C(Cl)=C(Cl)C1(Cl)C2(Cl)Cl` (configuration not stated), the Potency result in assay [1], in assay [2], in assay [3], in [4], in assay [5] and in assay [6] was “inactive” in each case. Further, the Potency entry in [7], in assay [8], in assay [9], in [10], in assay [11] and in assay [12] was “inactive” each time. Further, the Potency result in assay [13], in assay [14], in assay [15], in assay [16], in [17] and in assay [20] was “inactive” in each case. Also, in assay [18], the Potency entry was “inactive”.
For `NC(=O)c1cc([N+](=O)[O-])cc([N+](=O)[O-])c1`, the Potency result in [1], in assay [2], in assay [3], in assay [4], in assay [5] and in assay [6] was “inactive” in each case. The Potency entry in assay [7], in assay [8], in [9], in assay [10], in [11] and in assay [12] was “inactive” each time. For the same compound, the Potency result in [13], in assay [15], in [19], in [16], in assay [20] and in assay [18] was “inactive” in each case. Besides, the Potency in [14] was 460 nM (active).
As to `CCCCC#N`, the Potency entry in assay [1], in assay [2], in [3], in [4], in assay [5] and in assay [6] was “inactive” throughout. Also, the Potency result in assay [7], in assay [8], in assay [9], in assay [10], in assay [11] and in assay [12] was “inactive” in each case. For the same compound, the Potency entry in assay [13], in [14], in [15], in [19], in [16] and in assay [20] was “inactive” each time. For the same compound, the Potency result in [18] is “inactive”.
Consider `CS(=O)(=O)Cl`, for which the Potency entry in assay [1], in assay [2], in assay [3], in assay [4], in assay [5] and in assay [6] was “inactive” in each case. Also, the Potency result in assay [7], in [8], in [9], in [10], in [11] and in assay [12] was “inactive” each time. For the same compound, the Potency result in assay [13], in assay [14], in assay [15], in [16], in [17] and in assay [20] was “inactive” in each case. In addition, in assay [18], the Potency entry is “inactive”.
